Test systems include HCT-15 colon; HT29 colon; SNB-75 CNS; SNB-19 CNS; U251 CNS; PC-3 prostate; SK-MEL-5 melanoma; UACC-62 melanoma; LOX IMVI melanoma; SK-MEL-28 melanoma.
What all share (experiment): NCI-60 one-dose screen, 48 h (100 = growth as untreated, 0 = no growth, -100 = all killed)
Common to all, as to details: 10 µM unless noted

Molecules are shown by their SMILES. The panel holds about 83,000 compounds, 20% with a hit somewhere; the sample as a whole holds those more often.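 Results are percent growth after 48 hours of single-concentration exposure. 100 means growth as in untreated cells, lower positive values show inhibition; negative values down to -100 show cell death.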 A number with no mark means an inactive call. The source made the active and inactive calls. Rule for the calls: active = growth percent below 10; inactive = the rest.

Take `COc1cc(Cn2cc3c(c2)-c2onc(CN4CCOCC4)c2CC3)cc(OC)c1OC`: the growth with HCT-15 colon is 97.9%; with HT29 colon it was 104%; with SNB-75 CNS it was 117%; with SNB-19 CNS, 97.2%; with U251 CNS, 102%; in the test on PC-3 prostate it was 91.6%. In addition, the growth is 74.9% with SK-MEL-5 melanoma, 78.8% in the test with UACC-62 melanoma, 100% with LOX IMVI melanoma and 105% with SK-MEL-28 melanoma.
For the molecule `CC(C)(C)c1ccc(CC(=O)Nc2sc3c(c2C(N)=O)CCC(=O)C3)cc1`, the growth with HCT-15 colon was -19.5% (active); with HT29 colon, 3.3% (active); in the test with SNB-75 CNS, 23%; in the test on SNB-19 CNS it was 22.8%; in the test with U251 CNS, 14.9%; in the test on PC-3 prostate it was 13.1%. Further, the growth in the test with SK-MEL-5 melanoma was -76% (active); in the test on UACC-62 melanoma, -32.8% (active); in the test on LOX IMVI melanoma, -3.55% (active); in the test on SK-MEL-28 melanoma it was 5.18% (active).
`COc1ccc(C2CC(c3ccc(Nc4nc(NCCO)nc(N5CCOCC5)n4)cc3)=Nc3c(N)nc(N)nc3N2)cc1` (stereo not given): the growth is 100% with HCT-15 colon; 102% with HT29 colon; 86.4% in the test with SNB-75 CNS; 102% in the test on SNB-19 CNS; 95.5% in the test on U251 CNS; 105% in the test on PC-3 prostate. The growth with SK-MEL-5 melanoma was 96.2%; in the test with UACC-62 melanoma, 104%; in the test on LOX IMVI melanoma, 103%; in the test on SK-MEL-28 melanoma, 108%.
Consider `Cc1ccc(-n2cc(/C=N/NC(=O)c3nc(N)n[nH]3)c(-c3ccc(S(C)(=O)=O)cc3)n2)cc1`, for which the growth was 86.4% with HCT-15 colon; 105% in the test on HT29 colon; 92.2% in the test with SNB-75 CNS; 97.4% with SNB-19 CNS; 101% with U251 CNS; 96.8% in the test with PC-3 prostate. The growth with SK-MEL-5 melanoma was 103%; with UACC-62 melanoma, 88.5%; in the test on LOX IMVI melanoma, 90.2%; in the test on SK-MEL-28 melanoma, 101%.
As to `Cc1cc(S(=O)(=O)N(C)C)cc(NCC(=O)NC(=O)NCC(C)C)c1C`, the growth in the test with HCT-15 colon is 110%; in the test with HT29 colon it was 114%; in the test with SNB-75 CNS, 45%; with SNB-19 CNS, 105%; with U251 CNS, 108%; in the test on PC-3 prostate, 101%. For the same molecule, the growth in the test with SK-MEL-5 melanoma was 96.5%; in the test with UACC-62 melanoma, 91.8%; with LOX IMVI melanoma, 96.4%; with SK-MEL-28 melanoma, 102%.
Regarding `COc1ccc(CCOc2cc3c(cc2OC)CCN(C(=O)NCc2cocn2)C3c2ccc(C)cc2C)cc1` (stereo not given), the growth in the test on HCT-15 colon was 5.53% (active); in the test with HT29 colon, -2.64% (active); in the test on SNB-75 CNS, 39.2%; in the test with SNB-19 CNS, 22%; in the test with U251 CNS, 5.74% (active); with PC-3 prostate, 20.1%. In addition, the growth with SK-MEL-5 melanoma is -43.2% (active); in the test with UACC-62 melanoma, 24%; in the test on LOX IMVI melanoma it was 1.85% (active); in the test on SK-MEL-28 melanoma it was 38.7%.
In the case of `O=C(NNc1nc2cc(F)c(F)cc2n2c(CN3CC4CNCC4C3)ccc12)c1cnccn1` (stereo not given), the growth in the test on HCT-15 colon is 23%; in the test with HT29 colon it was 26.3%; in the test with SNB-75 CNS, 60%; with SNB-19 CNS it was 25.9%; in the test on U251 CNS, 22.4%; with PC-3 prostate it was 22%. In addition, the growth with SK-MEL-5 melanoma was 0.703% (active); with UACC-62 melanoma, -1.09% (active); with LOX IMVI melanoma, 2.25% (active); in the test with SK-MEL-28 melanoma, 27.4%.
With `CCOC(=O)C(=O)CC(=O)N1C(=S)NC(=O)C1CC(C)C` (stereo not given), the growth in the test on HCT-15 colon was 94.8%; with HT29 colon, 113%; in the test on SNB-75 CNS it was 100%; in the test with SNB-19 CNS, 99.9%; with U251 CNS it was 105%; in the test with PC-3 prostate, 103%. Moreover, the growth is 95.6% with SK-MEL-5 melanoma, 96.3% in the test on UACC-62 melanoma, 98% in the test with LOX IMVI melanoma and 99.6% in the test on SK-MEL-28 melanoma.
As for `COc1ccc(Cn2cc3c(c2-c2cc(OC)c(OC)c(OC)c2)CCc2c(CN4CCOCC4)noc2-3)cc1`, the growth is 15.3% with HCT-15 colon; 11.7% with HT29 colon; 18% in the test with SNB-75 CNS; 27.1% in the test with SNB-19 CNS; 27.9% in the test with U251 CNS; 31.9% in the test on PC-3 prostate. Moreover, the growth in the test on SK-MEL-5 melanoma is 17.3%; in the test on UACC-62 melanoma, 19.1%; with LOX IMVI melanoma it was 33.5%; in the test with SK-MEL-28 melanoma, 60.7%.
Regarding `COc1ccc(OC)c(-c2nc(SCC(=O)c3ccc(Br)cc3)nc(Nc3ccc(S(N)(=O)=O)cc3)c2C#N)c1`, the growth with HCT-15 colon is 22.1%; with HT29 colon, 27.2%; in the test on SNB-75 CNS, 22.1%; in the test on SNB-19 CNS, 49.9%; in the test with U251 CNS, 37.6%; in the test on PC-3 prostate, 35.3%. Also, the growth in the test on SK-MEL-5 melanoma is 56.1%; with UACC-62 melanoma, 42.7%; with LOX IMVI melanoma, 32.6%; with SK-MEL-28 melanoma it was 57.7%.
Turning to `C=CCN(C)S(=O)(=O)/N=C1\NC(=O)NC1=C(Cl)Cl`, the growth was -77.2% (active) with HCT-15 colon; 5.89% (active) with HT29 colon; 100% with SNB-75 CNS; 58.4% with SNB-19 CNS; -10.2% (active) in the test on U251 CNS; 47% in the test with PC-3 prostate. Moreover, the growth in the test on SK-MEL-5 melanoma is 91.6%; with UACC-62 melanoma it was 32.9%; with LOX IMVI melanoma, -88.3% (active); in the test on SK-MEL-28 melanoma, -83.6% (active).
In the case of `NC(N)=Nc1ccc(Oc2cccc(Nc3ccc(Cl)cc3)c2)cn1`, the growth was -48.7% (active) in the test with HCT-15 colon; 4.94% (active) in the test with HT29 colon; 22.9% in the test on SNB-75 CNS; 23.8% in the test with SNB-19 CNS; -71.2% (active) in the test on U251 CNS; -77.5% (active) with PC-3 prostate. Further, the growth is 48.8% in the test on SK-MEL-5 melanoma, 43.3% with UACC-62 melanoma, -96.9% (active) in the test with LOX IMVI melanoma and 49.4% with SK-MEL-28 melanoma.
For `COc1ccc(/C=C/C(=O)c2cccc(NC(=O)CSc3nc4ccccc4c(=O)n3-c3ccccc3)c2)cc1OC`, the growth in the test on HCT-15 colon was 89.5%; in the test on HT29 colon it was 112%; in the test on SNB-75 CNS it was 86.2%; with SNB-19 CNS, 93.4%; in the test on U251 CNS, 101%; in the test with PC-3 prostate, 97%. For the same molecule, the growth with SK-MEL-5 melanoma is 99%; with UACC-62 melanoma, 89.9%; in the test on LOX IMVI melanoma, 91.5%; with SK-MEL-28 melanoma, 115%.

The values above are taken from PubChem BioAssay (NCI).
